Screens: PubChem, National Center for Advancing Translational Sciences (NCATS)
TDP1 cell noCPT = qHTS for Inhibitors of human tyrosyl-DNA phosphodiesterase 1 (TDP1): qHTS in cells in absence of CPT; DT40 Tdp1-/- hTDP1 cells, no CPT, ATP luminescence, 48 h; Potency, µM (highest dose often 46.2 µM), most hits filed as inhibitors; actives 15% (n = 420,000); further: nearly all actives have a fitted effect of over 55% in size
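No-CPT arm: Tdp1-/-;hTDP1 DT40 cells (400/well) plus compounds, incubated ≥48 hr at 37 °C. Readout CellTiter-Glo luminescence.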
TDP1 cell CPT = DT40-hTDP1 cell growth loss with CPT. chicken DT40 Tdp1-/-;hTDP1 cells + 20 nM CPT, ATP luminescence, 48 h. actives 12% (n = 420,000). Potency, µM (top dose mostly 46.2 µM), hits mostly inhibitors. AID 686979; further: nearly all actives have a fitted effect of over 55% in size
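Cell growth measured by CellTiter-Glo luminescence after a minimum 48 h, 37 C compound exposure with 20 nM CPT in Tdp1-knockout DT40 cells stably expressing hTDP1, seeded 400/well; qHTS titration format.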
LDHA inh = LDHA (human) enzyme inhibition; purified LDHA, NADH/diaphorase-resazurin fluorescence; stronger effect = lower value; activity change, % (values are at about 110 or 230 µM); actives 0.15% (n = 480,000); AID 1347041; in the data active means activity change below about -30%; inconclusive means mostly about -25% to -30%
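LDH5 2 nM; NADH 0.06 mM, pyruvate 0.2 mM; 200 mM Tris pH 7.4, EDTA, Tween-20; 5 min RT. Detection: diaphorase 0.133 mg/mL + resazurin 37 µM, fluorescence ex540/em590 at 0 and 20 min; normalized to enzyme-free and DMSO wells.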
RORg inh = blocks mouse ROR gamma transcriptional activity; Drosophila S2 Gal4-RORgamma UAS-luciferase reporter, 20 h; Potency, µM (doses to about 53.6 µM), most hits filed as inhibitors; actives 5.4% (n = 310,000); further: nearly all actives have a fitted effect of over 60% in size
Target sequence (P51450 whole entry, looked up, the tested form may be a part): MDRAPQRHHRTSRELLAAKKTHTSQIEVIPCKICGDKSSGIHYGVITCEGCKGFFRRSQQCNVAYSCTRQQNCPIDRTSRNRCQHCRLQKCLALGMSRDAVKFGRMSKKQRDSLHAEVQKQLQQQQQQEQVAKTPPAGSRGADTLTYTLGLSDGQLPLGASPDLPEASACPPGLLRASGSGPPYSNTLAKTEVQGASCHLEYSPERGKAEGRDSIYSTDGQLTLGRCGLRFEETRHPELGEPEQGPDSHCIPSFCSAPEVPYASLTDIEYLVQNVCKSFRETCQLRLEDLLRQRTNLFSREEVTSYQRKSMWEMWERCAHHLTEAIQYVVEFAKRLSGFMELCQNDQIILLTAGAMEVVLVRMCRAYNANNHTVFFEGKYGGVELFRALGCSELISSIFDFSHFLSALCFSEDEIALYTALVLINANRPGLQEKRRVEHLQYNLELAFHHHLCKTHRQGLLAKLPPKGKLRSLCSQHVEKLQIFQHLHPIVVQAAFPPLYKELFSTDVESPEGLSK
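A Gal4/UAS one-hybrid system in insect cells: metallothionein-promoter Gal4–ROR gamma fusion plus Photinus luciferase reporter. Copper sulfate 700 uM final, 20 hr ambient incubation, luminescent detection after 10 min with reagent.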
VP16 counter = inhibits Gal4-VP16 luciferase reporter, ROR gamma counter-screen; Potency, µM (doses to about 53.6 µM), hits mostly inhibitors; AID 2546; Drosophila S2 Gal4-VP16 UAS-luciferase, luminescence, 20 h; actives 3.5% (n = 310,000);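 further: Gal4-VP16 expression switched on by copper sulfate through the metallothionein promoter; nearly all actives have a fitted effect of over 50% in size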
IL1B secr inh = inflammasome signaling inhibition, IL-1 beta readout; THP-1 LPS/ATP IL-1B secretion, AlphaLISA, 16 h; stronger effect = lower value; activity change, % at 57.5 µM; actives 4.7% (n = 360,000); in the data active means activity change below about -50%; inconclusive means mostly about -30% to -49%
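Secreted IL-1B measured by AlphaLISA bead assay after 16 h compound exposure of THP-1 cells; compounds (final up to 57.5 uM) added 1 h before LPS (250 ng/mL) and ATP (1.25 mM) stimulation; lower signal means less secretion.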
Numbers stand for hits; n = inactive; u = inconclusive; x = no result shown; ! = a repeat was not active; [ ] = another dose, or the depositor's remark. This is a sample that favours compounds with a hit; in the whole collection about 18% have one here. Unless noted, the call rests on the fitted dose curve; in most records, active means well fitted curve in the direction sought with a large enough effect; inconclusive means small, poorly fitted or top-dose-only effect, or another doubt; inactive means no such curve, though single readings can be large; an effect the other way counts as inactive or inconclusive.

SMILES | TDP1 cell noCPT | TDP1 cell CPT | LDHA inh | RORg inh | VP16 counter | IL1B secr inh
c1ccc(-c2nc(NCC3CCCO3)c3ccccc3n2)nc1 (stereo not given) | 4.6µM | 5.2µM | n | 1.6µM | 7.1µM | n
Cc1ccc(C=Nc2ccc(C(C)(C)C)cc2)s1 | x | x | n | x | x | x
O=C(NCc1ccco1)C12CC3CC(CC(C3)C1)C2 | n | n | n | n | n | n
O=C1NC(=Nc2ccc3ccccc3c2)S/C1=C/c1ccco1 | u | n | n | n | u | n
COc1ccc(/C(C)=N/N=C(N)N)c(OC)c1 | n | 18.4µM | n | n | n | n
Cc1cccc(Cc2c(C)nc3nc(SCC(=O)O)nn3c2C)c1 | n | n | n | n | n | n
O=C(CCCn1c(SCc2ccccc2F)nc2ccccc2c1=O)NCC1CCCO1 (stereo not given) | u | n | n | u | n | n
Cc1ccc(-n2nc3ccc(NC(=O)/C=C/c4ccco4)cc3n2)cc1 | u | 21µM | n | n | n | n
O=C(CSc1oc(-c2ccccc2)nc1S(=O)(=O)c1ccc(Cl)cc1)c1ccccc1 | 18.4µM | 14.6µM | n | x | x | x
CCNC(=O)NC(=O)CSc1nc(C)c(C)n1C1CCCC1 | x | x | n | x | x | x
CCc1ccccc1NC(=O)Nc1cn(C)c(=O)c2ccccc12 | x | x | n | x | x | x
Cc1ccccc1OCCC(=O)Nc1cccc2cccnc12 | x | x | n | x | x | x
COc1ccc(S(=O)(=O)N/N=C(/C)c2ccc(Cl)cc2)cc1 | n | n | n | n | n | n
CC(NC(=O)CSc1ccc2ccccc2n1)C1CC1 (stereo not given) | x | x | n | x | x | x
Cn1c(-c2ccccc2)cc2onc(-c3ccccc3)c2c1=O | 21µM | 15µM | n | x | x | n
CCCn1c(NC(=O)c2ccccc2)nc2ccccc21 | u | u | n | 0.79µM | 1.8µM | n
COc1ccc(NC(=O)CNC(=O)CC23CC4CC(CC(C4)C2)C3)c(OC)c1 | u | u | n | x | x | n
CCOC(=O)C1CCC(CNCc2c(Cl)cccc2Cl)CC1 (stereo not given) | x | x | n | x | x | x
O=C1CN(C(=O)COC(=O)c2cc(Cl)ccc2[N+](=O)[O-])c2ccccc2N1 | u | n | n | x | x | n
Cc1ccc(C(=O)NC(=S)N2CC(C)OC(C)C2)cc1[N+](=O)[O-] (stereo not given) | u | u | n | 0.398µM | 0.708µM | n
O=C(CSc1cn(CCNC(=O)c2ccc3ccccc3c2)c2ccccc12)NCc1ccco1 | u | 16.4µM | n | n | n | u
COc1cccc(C2=Nn3c(nnc3-c3ccccc3OC)SC2)c1 | x | x | x | u | n | x
Cc1ccc(-c2nnc(-c3ccc(NC(=O)Cc4cccs4)cc3)o2)cc1 | 18µM | 15µM | n | n | n | n
CCCCN(C(=O)c1ccc([N+](=O)[O-])o1)c1c(N)n(CCCC)c(=O)[nH]c1=O | n | u | n | x | x | n
Cc1ccc(C)c(N2CCN(C(=O)C(Cc3ccccc3)n3cccc3)CC2)c1 (stereo not given) | 23µM | 23µM | n | n | n | n
SMILES | TDP1 cell noCPT | TDP1 cell CPT | LDHA inh | RORg inh | VP16 counter | IL1B secr inh
CC(C)(C)c1[nH]nc(C(=O)O)c1Br | x | x | n | x | x | x
CCc1nc(SC)ncc1C(=O)N1CCN(c2cc(Cl)ccc2C)CC1 | 21µM | u | n | x | x | x
CCOc1cc(/C=C/c2nc3cc(C)c(C)cc3s2)ccc1OCC(=O)N1CCOCC1 | u | u | n | u | n | n
CCn1c(CSc2nc3ccccc3s2)nnc1SCC(=O)c1ccc(Cl)cc1 | 20.6µM | 16.4µM | n | n | n | n
O=C(N/N=C/C=C/c1ccco1)c1ccccc1Cl | 16µM | u | n | u | n | n
COC(=O)/C=C\C(C#N)(C#N)N=Cc1ccc(OC)cc1 | 0.651µM | 1.3µM | n | x | x | n
O=C1c2ccccc2C(=O)N1c1cc(=O)c2ccccc2[nH]1 | x | x | n | x | x | x
Cc1ccc2c(=O)c3ccccc3n(CCCN)c2c1C | x | x | x | 11.2µM! | 15.8µM! | x
COc1cccc(NC(=O)Nc2ccc3c(c2)N(C)C(=O)CS3)c1 | 21µM | u | n | n | n | u
Clc1ccc(-c2c[n+](Cc3ccc(Cl)cc3Cl)c3n2CCCCC3)cc1 | 1.2µM | 1.2µM | n | n | 11µM | -81
Cc1nc(/C=C/C(=O)NC(C)C23CC4CC(CC(C4)C2)C3)cs1 (stereo not given) | x | x | n | x | x | x
O=C(Cn1c(=O)n(Cc2nc(-c3ccccc3)no2)c(=O)c2ccccc21)Nc1cccc(C(F)(F)F)c1 | 21µM | u | n | x | x | x
O=C(Nc1cccc(NC(=O)c2cncc(Br)c2)c1)c1cncc(Br)c1 | 4.6µM | 12µM | n | n[1.91 µM] | n | n
Cc1cccc(-c2nn3c(=O)cc(N4CCN(C(=O)COc5ccccc5Cl)CC4)nc3s2)c1 | x | x | n | x | x | x
O=C(N/N=C/c1ccccc1Br)c1csc2ccccc12 | x | x | n | x | x | x
CSCCC(NS(=O)(=O)c1ccc(C)cc1)C(=O)NC1CCCCC1 (stereo not given) | n | n | n | n | n | n
CC(C)c1ccc(NC(=O)c2cccc(Br)c2)cc1 | u | n | n | n | n | -52
CC1CCN(c2oc(-c3cccs3)nc2S(=O)(=O)c2ccc(Cl)cc2)CC1 | 13µM | u | n | x | x | x
COc1ccc(OC)c(-c2csc(NC(=O)c3ccc(OCC4CCCO4)cc3)n2)c1 (stereo not given) | u | u | n | n | n | n
CCCCC#Cc1ccc(C(=O)NNC(=O)Nc2ccccc2)o1 | n | n | -39.2 | n | n | n
COC(=O)c1cc(-c2ccccc2)sc1NC(=O)CN1C(=O)c2ccccc2C1=O | n | n | n | n | n | -62.2
CC1CCCC(NC(=O)CN2CCN(S(=O)(=O)c3ccc(Br)s3)CC2)C1C (stereo not given) | 18µM | u | n | x | x | u
Cc1ccccc1S(=O)(=O)Cc1ccc(C(=O)NCCN(C)Cc2ccccc2)o1 | n | n | n | n | n | n
Cc1cc(C(=O)COc2ccccc2C#N)c(C)n1CCC(C)C | x | x | n | x | x | x
CCN(CC)c1ccc(/C=C/c2ccccn2)cc1 | 0.282µM | 0.178µM | x | x | x | x
O=C(Cc1ccccc1)Nc1ccc(-c2nnc(-c3ccco3)o2)cc1 | n | n | n | u | n | n
CCCOC(=O)c1ccc(Oc2cn[nH]c2-c2ccc(OC)cc2O)cc1 | 21µM | 15µM | n | 10µM | 22µM | n
O=C(CNC1=NCCC1)c1ccc2c(c1)OCCO2 | 18µM | u | n | n | n | n
CCOC(=O)c1ccc(N(CC2CO2)S(=O)(=O)c2ccc(C)cc2)cc1 (stereo not given) | 16.4µM | 13µM | n | x | x | u
COc1ccc(SC(C)C(=O)NC(C)(C#N)C(C)C)cc1 (stereo not given) | x | x | n | x | x | x
